Among all 5,500 compounds or so, about 2,000 (36%) were called active. Roughly 18% stayed inconclusive and do not appear here. No stated cut-off is given here; in the data, active means normalized growth mostly below about 0.91 (no sharp cut-off); inconclusive means no clear call, values can overlap the other calls; inactive means mostly above about 0.92. Some of the results follow.
Assay: chemical genetic growth profiling, strain panel (AID 1159580);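 further: tested at 20 µM; growth read once vehicle control cultures reached saturation at 30 °C; 1 = growth at the plate median or of vehicle wells; lower values mean less growth of the strain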
Settings: growth OD

Measured: normalized growth

COc1cc2c3cc1Oc1cc(ccc1O)C[C@@H]1c4c(cc(OC)c(O)c4Oc4ccc(cc4)C[C@@H]3N(C)CC2)CC[N+]1(C)C
inactive: S. cerevisiae deletion strains, locus YKL009W, strain mrt4, hits give low values 1.04 | S. cerevisiae deletion strains, locus YKL068W, hits give low values 0.997 | S. cerevisiae deletion strains, locus YKL085W, strain MDH1 (second series), hits give low values 0.988 | S. cerevisiae deletion strains, locus YKL085W, strain MDH1, hits give low values 0.988 | S. cerevisiae deletion strains, locus YKL160W, strain elf1, hits give low values 1.04 | S. cerevisiae deletion strains, locus YKL190W, strain CNB1, hits give low values 1.01 | S. cerevisiae deletion strains, locus YKR001C, strain vps1, hits give low values 1.01 | S. cerevisiae deletion strains, locus YKR026C, strain gcn3, hits give low values 1 | S. cerevisiae deletion strains, locus YKR091W, strain srl3, hits give low values 0.999 | S. cerevisiae deletion strains, locus YLL001W, strain dnm1, hits give low values 1.04 | S. cerevisiae deletion strains, locus YLL026W, hits give low values 1.01 | S. cerevisiae deletion strains, locus YLL041C, strain sdh2, hits give low values 1 | S. cerevisiae deletion strains, locus YLR027C, strain aat2, hits give low values 1.02 | S. cerevisiae deletion strains, locus YLR039C, strain RIC1, hits give low values 1.09 | S. cerevisiae deletion strains, locus YLR058C, strain SHM2, hits give low values 1.01 | S. cerevisiae deletion strains, locus YLR102C, strain apc9, hits give low values 1 | S. cerevisiae deletion strains, locus YLR113W, strain HOG1, hits give low values 0.996 | S. cerevisiae deletion strains, locus YLR221C, strain rsa3, hits give low values 0.966 | S. cerevisiae deletion strains, locus YLR258W, strain gsy2, hits give low values 0.988 | S. cerevisiae deletion strains, locus YLR262C, strain YPT6 (second series), hits give low values 1.04 | S. cerevisiae deletion strains, locus YLR262C, strain YPT6, hits give low values 1.06 | S. cerevisiae deletion strains, locus YLR268W, strain sec22, hits give low values 1.04 | S. cerevisiae deletion strains, locus YLR320W, strain mms22, hits give low values 0.967 | S. cerevisiae deletion strains, locus YLR330W, strain CHS5, hits give low values 1.01 | S. cerevisiae deletion strains, locus YLR342W, strain FKS1 (second series), hits give low values 0.999 | S. cerevisiae deletion strains, locus YLR342W, strain FKS1, hits give low values 1.02 | S. cerevisiae deletion strains, locus YLR357W, strain rsc2, hits give low values 0.958 | S. cerevisiae deletion strains, locus YLR370C, strain arc18, hits give low values 1.01 | S. cerevisiae deletion strains, locus YLR371W, strain rom2, hits give low values 1.01 | S. cerevisiae deletion strains, locus YLR384C, strain iki3, hits give low values 1 | S. cerevisiae deletion strains, locus YLR418C, strain cdc73, hits give low values 0.986 | S. cerevisiae deletion strains, locus YML016C, strain PPZ1, hits give low values 1.01 | S. cerevisiae deletion strains, locus YML032C, strain rad52, hits give low values 0.981 | S. cerevisiae deletion strains, locus YML120C, strain ndi1, hits give low values 1.03 | S. cerevisiae deletion strains, locus YML124C, strain tub3, hits give low values 0.999 | S. cerevisiae deletion strains, locus YMR058W, strain fet3, hits give low values 1 | S. cerevisiae deletion strains, locus YMR078C, strain ctf18, hits give low values 1.01 | S. cerevisiae deletion strains, locus YMR125W, strain sto1, hits give low values 0.993 | S. cerevisiae deletion strains, locus YMR129W, hits give low values 0.98 | S. cerevisiae deletion strains, locus YMR205C, strain PFK2, hits give low values 1.03 | S. cerevisiae deletion strains, locus YMR223W, strain ubp8, hits give low values 0.994 | S. cerevisiae deletion strains, locus YMR231W, strain pep5, hits give low values 0.993 | S. cerevisiae deletion strains, locus YMR307W, strain GAS1, hits give low values 1.06 | S. cerevisiae deletion strains, locus YNL067W, strain RPL9B, hits give low values 1.04 | S. cerevisiae deletion strains, locus YNL071W, strain lat1, hits give low values 0.969 | S. cerevisiae deletion strains, locus YNL128W, strain TEP1, hits give low values 1.02 | S. cerevisiae deletion strains, locus YNL183C, strain NPR1, hits give low values 0.948 | S. cerevisiae deletion strains, locus YNL209W, strain ssb2, hits give low values 0.982 | S. cerevisiae deletion strains, locus YNL233W, strain BNI4, hits give low values 1.03 | S. cerevisiae deletion strains, locus YNL248C, strain rpa49, hits give low values 0.926 | S. cerevisiae deletion strains, locus YNL250W, strain rad50, hits give low values 1.01 | S. cerevisiae deletion strains, locus YNL271C, strain bni1, hits give low values 1.01 | S. cerevisiae deletion strains, locus YNL298W, strain CLA4, hits give low values 1 | S. cerevisiae deletion strains, locus YNL307C, strain MCK1, hits give low values 1.01 | S. cerevisiae deletion strains, locus YNL322C, strain KRE1 (second series), hits give low values 0.984 | S. cerevisiae deletion strains, locus YNL322C, strain KRE1, hits give low values 0.999 | S. cerevisiae deletion strains, locus YNR049C, strain mso1, hits give low values 0.99 | S. cerevisiae deletion strains, locus YNR052C, strain pop2, hits give low values 1.01 | S. cerevisiae deletion strains, locus YOL006C, strain TOP1, hits give low values 1.1 | S. cerevisiae deletion strains, locus YOL012C, strain htz1 0.91 | S. cerevisiae deletion strains, locus YOL147C, strain pex11, hits give low values 0.995 | S. cerevisiae deletion strains, locus YOR001W, strain rrp6, hits give low values 1.02 | S. cerevisiae deletion strains, locus YOR061W, strain CKA2, hits give low values 1.01 | S. cerevisiae deletion strains, locus YOR069W, strain VPS5, hits give low values 1.01 | S. cerevisiae deletion strains, locus YOR070C, strain gyp1, hits give low values 0.993 | S. cerevisiae deletion strains, locus YOR080W, strain dia2, hits give low values 1.01 | S. cerevisiae deletion strains, locus YOR083W, strain WHI5, hits give low values 1.01 | S. cerevisiae deletion strains, locus YOR106W, strain vam3, hits give low values 1.03 | S. cerevisiae deletion strains, locus YOR136W, strain idh2, hits give low values 1 | S. cerevisiae deletion strains, locus YOR144C, strain elg1, hits give low values 0.993 | S. cerevisiae deletion strains, locus YOR184W, strain ser1, hits give low values 1.01 | S. cerevisiae deletion strains, locus YOR231W, strain MKK1, hits give low values 0.996 | S. cerevisiae deletion strains, locus YOR265W, strain rbl2, hits give low values 0.999 | S. cerevisiae deletion strains, locus YOR270C, strain vph1, hits give low values 0.985 | S. cerevisiae deletion strains, locus YOR290C, strain snf2, hits give low values 0.946 | S. cerevisiae deletion strains, locus YOR316C, strain cot1, hits give low values 1 | S. cerevisiae deletion strains, locus YPL051W, strain arl3, hits give low values 1.01 | S. cerevisiae deletion strains, locus YPL055C, strain LGE1, hits give low values 1.04 | S. cerevisiae deletion strains, locus YPL078C, strain atp4, hits give low values 1.04 | S. cerevisiae deletion strains, locus YPL106C, strain sse1, hits give low values 0.937 | S. cerevisiae deletion strains, locus YPL240C, strain hsp82, hits give low values 1 | S. cerevisiae deletion strains, locus YPL256C, strain CLN2, hits give low values 0.99 | S. cerevisiae deletion strains, locus YPR119W, strain clb2, hits give low values 1 | S. cerevisiae deletion strains, locus YPR141C, strain kar3, hits give low values 1.01 | S. cerevisiae deletion strains, locus YPR163C, strain tif3, hits give low values 0.992 | S. cerevisiae deletion strains, locus YPR167C, strain met16, hits give low values 0.999 | S. cerevisiae deletion strains, strain wtn01, hits give low values 1.01 | S. cerevisiae strains, strain wild type, hits give low values 1.01

— PubChem BioAssay AID1159580 (chemical genetic matrix, 2015)
